Compounds without any hit were thinned out: in the full panel of roughly 83,000, 20% have a hit.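 Cell lines were cultured in 96-well plates, exposed to a single compound concentration, and assessed for percent growth 48 hours later.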 Values without a mark were called inactive. Active and inactive are the calls of the source.
These molecules were tested on MCF7 breast (assay: NCI-60 one-dose screen, 48 h (100 = growth as untreated, 0 = no growth, -100 = all killed)). Details: 10 µM.
Protocol: Growth inhibition of the MCF7 human tumor cell line is measured as a screen for anti-cancer activity. Cells are grown in 96 well plates and exposed to the test compound for 48 hours. Compounds are tested at a single concentration, which is 10^-5 M for most compounds. The reported endpoint is percent growth (GI% or GIPRCNT), where numbers from 0 - 100% represent growth inhibition, and numbers from -100% - 0 represent cell death. For example, a value of 40 represents 60% growth inhibition. A value of 0 means no net growth occurred over the course of the experiment. A value of -40 indicates 40% of cells at the beginning of the experiment died by the end of the experiment. A value of -100 means all cells are dead at the end of the experiment.
NCI-60 Human Tumor Cell Lines Screen was performed using the standard one-dose NCI protocol, which is described in more detail at https://dtp.cancer.gov/discovery_development/nci-60/default.htm.
Compounds with GIPRCNT values below 10 were considered active. Activity score was based on GIPRCNT using the following formula: […]
Score is 0 for GIPRCNT values of 100 or above, 50 for GIPRCNT values of 0, and 100 for GIPRCNT values of -100.

| Structure (SMILES) | growth [%] |
| --- | --- |
| C=C1CC/C=C(\C)C(=O)C[C@@H]2[C@@H]1CC2(C)C | 101 |

Same assay, conditions: 10 µM unless noted

| Structure (SMILES) | growth |
| --- | --- |
| O=S(=O)(O)c1cc(O)c2c(N=Cc3ccccc3O)c(S(=O)(=O)O)ccc2c1 | 104% |
| CCOc1ccc(Br)cc1/C=N\N=C\c1cc(Br)ccc1OCC | 101% |
| NC(=S)NN=C1CCCC1 | 21.7% |
| CN(C)CCN(C)CC(C)(C)C(=O)/C=C/c1ccc(Cl)cc1 | -8.84% (active) |
| O=[N+]([O-])c1cccc(N=Nc2ccc(O)cc2O)c1 | 84.3% |
| CC1(C(N)=O)CCC(C(=O)O)C1(C)C (stereo not given) | 88.4% |
| CCC(O)CC(CC)CO (stereo not given) | 97.8% |
| CC(C)CCOC(=O)c1ccccc1 | 99.7% |
| CCOc1ccc(I)cc1 | 98.2% |
| O=C(/C=C/C(=O)c1ccccc1)c1ccccc1 | 75.2% |
| Nc1ccccc1C(=O)Nc1ccc(Cl)cc1Cl | 65.5% |
| Cc1nc2c(ccc3ccccc32)s1 | 99.2% |
| O=[N+]([O-])c1ccc(-c2ncc(-c3ccc(Br)cc3)o2)cc1 | 87.4% |
| CC(C)(C)n1nc(C2CC2)c(Br)c1NC(=O)c1ccccc1F | 95.7% |
| O=[N+]([O-])c1ccc(-c2noc(-c3cccs3)n2)cc1 | 63.2% |
| CC(C)C1CCCCC1O (stereo not given) | 107% |
| Cc1cc2nc(CC(=O)c3cccc([N+](=O)[O-])c3)c(=O)[nH]c2cc1C | 74.8% |
| CCCCCCCCCCC(C)Br (stereo not given) | 98.4% |
| CC(=O)NC(N)=S | 86.5% |

| Structure (SMILES) | growth |
| --- | --- |
| Nc1nc(N)c(N=Nc2ccc(C(=O)O)cc2)c(N)n1 | 104% |
| O=c1[nH]n(-c2ccccc2)c(=O)cc1Cl | 96.8% |
| O=C(O)c1cc([N+](=O)[O-])ccc1Cl | 88% |
| CCCCC/C=N/Nc1nc(C)cc(=O)[nH]1 | 92.9% |
| C[C@]12CC[C@@H]3c4ccc(OCC(=O)O)cc4CC[C@H]3[C@@H]1CCC2=O | 130% |
| O=c1cc2oc3cc(O)c(O)cc3c(-c3ccccc3O)c-2cc1O | 75.8% |
| CCOC(=O)/C(=C/c1ccc(OC)cc1)N(CC)CC | 103% |
| c1ccc(Cc2ccccc2)cc1 | 113% |
| O=C(c1ccc(Cl)cc1)c1ccccc1Cl | 95.7% |
| COC(=O)/C=C/C(=O)NC(N)=O | 94.8% |
| COc1cc2cc(OC(C)=O)c3cc4c(cc3c2c(OC)c1OC)OCO4 | 93.6% |
| O=C(O)c1ccccc1NCc1ccco1 | 97.4% |
| COc1ncnc2c1cnn2C | 101% |
| CC1(O)OC(COc2ccc(Cl)cc2)COC1O (stereo not given) | 90.4% |
| COC(=O)/C=C\C(=O)OC | 103% |
| OC1CCCc2ccccc21 (stereo not given) | 94.1% |
| CNc1nc(NC)c2cn[nH]c2n1 | 97.3% |
| Cc1ccc(N)cc1[N+](=O)[O-] | 76.4% |
| COc1cc(/C=N\Nc2ccccc2)ccc1OC(=O)c1ccccc1 | 56.4% |

Same assay, conditions: 100 µM

| Structure (SMILES) | growth |
| --- | --- |
| C=C1CC/C=C(\C)C(=O)C[C@@H]2[C@@H]1CC2(C)C | -72% (active) |

Reference: PubChem BioAssay (NCI)
